PubChem BioAssay (NCI)
This is part of a sample that, as a whole, favours compounds with a hit. Of some 79,000 tested, about 15% had one in any assay. Values without a mark were called inactive. Active and inactive are the calls of the source. No stated cut-off is given here; in the data, active means growth inhibition above about 70%; inactive means the rest.

Columns and labels:
[1] = NCI Yeast Anticancer Drug Screen. Data for the rad50 strain (AID 155);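 further: 0% = growth of vehicle-only cultures of the same strain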; conditions: S. cerevisiae rad50 strain growth inhibition; at 50.0 µM; stronger effect = higher value
Summary of the method: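 Compounds were tested on a yeast strain with an engineered DNA damage repair alteration; the reported value is growth inhibition normalised to vehicle treatment.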

[2] = NCI Yeast Anticancer Drug Screen. Data for the mec2-1 strain (AID 157); conditions: S. cerevisiae mec2-1 strain, at 50.0 µM, stronger effect = higher value
Summary of the method: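 Mutant yeast (mec2-1) grown with compound; growth inhibition relative to vehicle control reported.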

[3] = NCI Yeast Anticancer Drug Screen. Data for the sgs1 mgt1 strain (AID 161);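 further: 0% = growth of cultures given vehicle only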; conditions: S. cerevisiae sgs1 mgt1 strain, at 50.0 µM, stronger effect = higher value
Summary of the method: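 This yeast growth screen uses a strain with defined DNA-repair lesions; compound-treated growth is compared with vehicle-treated growth.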

[4] = NCI Yeast Anticancer Drug Screen. Data for the cln2 rad14 strain (AID 165);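 further: 0% = growth equal to vehicle treated cultures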; conditions: S. cerevisiae cln2 rad14 strain, at 50.0 µM, stronger effect = higher value
Summary of the method: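 Readout is yeast growth inhibition versus vehicle-treated controls, using a strain with cln2 and rad14 alterations exposed to compound.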

[5] = NCI Yeast Anticancer Drug Screen. Data for the bub3 strain (AID 167); conditions: S. cerevisiae bub3 mutant strain, at 50.0 µM, stronger effect = higher value
Summary of the method: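 Growth of a checkpoint-deficient yeast mutant is measured after compound exposure. Values represent inhibition relative to vehicle.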

[6] = NCI Yeast Anticancer Drug Screen. Data for the mlh1 rad18 strain (AID 175); conditions: S. cerevisiae mlh1 rad18 strain growth inhibition; at 50.0 µM; stronger effect = higher value
Summary of the method: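 Genetically defined yeast (DNA repair-deficient) exposed to compounds; growth inhibition determined relative to vehicle.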

Compound | growth inhibition [1] | growth inhibition [2] | growth inhibition [3] | growth inhibition [4] | growth inhibition [5] | growth inhibition [6]
CC1(C)Oc2ccc3c(=O)c(-c4ccccc4)c(-c4ccccc4)oc3c2C1C(=O)O (stereo unspecified) | 12.5% | -1.35% | -17.6% | 12.8% | 0.25% | 10.8%
COc1ccc(C2=C/C(=C/c3cccc(OC)c3OC)C(=O)O2)cc1 | -10.6% | 0.65% | 11.9% | -30.9% | -11.2% | -5.35%
CC1=CC(=O)/C(=C/n2c(=S)[nH]c3ccc([N+](=O)[O-])cc32)C(=O)O1 | 2.1% | -44.7% | -9.5% | 6.85% | 6.6% | -46.3%
COc1ccc([N+](=O)[O-])cc1OC | 29.9% | -0.15% | 33.1% | 1.65% | 0.45% | 16.1%
CC(=O)N=Cc1ccccc1O | -27.8% | -16% | -50.2% | -77.7% | -34.5% | -20.7%
O=C1CCCNc2c(Br)cc(Br)cc21 | 49.2% | 24.7% | 14.2% | 8.6% | 46.5% | 14.8%
CC1(C)CC2=C(Sc3ccccc3N2)C(=O)C1C(=O)C(=O)Nc1cc(Cl)ccc1Cl (stereo unspecified) | -1.3% | -6.95% | -6.85% | -28.3% | -0.25% | -9.55%
Cc1cc(=O)n2c(n1)sc1ccc3ccccc3c12 | 12% | -11.8% | 3.1% | 12.8% | -12.8% | 33.9%
Clc1cc(Br)c2c(Cl)ccnc2c1Br | 35.6% | -1.3% | 7.5% | -8.65% | 0.85% | 20%
COc1ccc(C2c3cc4c(cc3OC(C)(OC)C2C)OCO4)cc1 (stereo unspecified) | -33.5% | -6.8% | -3.25% | -14.8% | 19.8% | 14.7%
CCC(CO)N1CNC(=S)NC1 (stereo unspecified) | -4.8% | -14.1% | 4.85% | 0.8% | 4.7% | 0.3%
O=c1nc(Sc2ccccc2)ccn1C1OC(CO)C(O)C1O (stereo unspecified) | -11.5% | -8.95% | -1.45% | 9.35% | 6.55% | 5.95%
c1ccc2[nH]c(N=Nc3cccc4c(N=Nc5cc6ccccc6[nH]5)cccc34)cc2c1 | 5.1% | -11.4% | -13.7% | 18.1% | -2.6% | 8.65%
CCCOc1cc2c(cc1C(C)c1ccc(OCC)c(C)c1)OCO2 (stereo unspecified) | -1.7% | 0.75% | -9.05% | -94% | -3.9% | -5.1%
COC(=O)c1nc(=S)[nH]c(C(=O)OC)c1C(=O)c1cccnc1 | -4.3% | 15.2% | 17.4% | 4.25% | 39.4% | 17.9%
Cc1ccc(C)c(NC(=O)Oc2ccc(Cl)cc2Cc2ccccc2)c1 | 5.35% | -3.5% | 0.05% | 11.8% | 8.2% | 7.1%
O=Cc1ccc2c(c1)CC1(Cc3ccccc3C1)C2 | -3.35% | -47.8% | -10.8% | -7.2% | 9.9% | -30.3%
COC(=O)c1oc([N+](=O)[O-])c(-c2ccccc2)c1-c1ccccc1 | 6.95% | 12.5% | 29.3% | -11.5% | 6.85% | 24.1%
Cc1ccc(NC(=S)N/C=C(\c2ccccc2)S(=O)Cc2ccccc2)c(C)c1 (stereo unspecified) | 8% | -22.1% | -8% | 15.7% | 14.1% | 1.8%
COc1ccc(NC(=O)C2=C(SC)C(C#N)C(=O)N=C2N)cc1 (stereo unspecified) | -25.1% | -12.5% | 0.2% | 19.7% | -31.4% | 1.3%
NC(=O)C(Cc1ccccc1)c1ccccc1 (stereo unspecified) | -12.2% | -15.2% | -7.55% | -23% | -16.6% | 18.4%

Compound | growth inhibition [1] | growth inhibition [2] | growth inhibition [3] | growth inhibition [4] | growth inhibition [5] | growth inhibition [6]
O=C(COc1ccc(Cl)c(Cl)c1)Nc1cccc(C(=O)CCl)c1 | 36.6% | 50% | 45.5% | 9.1% | 81.3% (active) | 62.8%
Cc1cc(C)c(C(=O)O)c(C)c1Br | -3% | -27.4% | -4.85% | -34.6% | 9.1% | 4.5%
O=[N+]([O-])c1ccc(N2CCCC2)cc1 | 14.2% | -8.05% | -6.9% | 0.8% | 13.8% | -16.7%
CC1(C)OC2(CC1C1(C)C=CC(=O)O1)CC1(O)C(CCC34CC13C(=O)OC4c1ccoc1)O2 (stereo unspecified) | 17% | 4.25% | -10.3% | 24.7% | 14.9% | 16.8%
O=C(Nc1ccc2ncccc2c1)Nc1ccc2ncccc2c1 | 12.9% | -12.8% | 4.2% | -4.85% | -10.4% | 21.4%
CCC(O)(c1ccc(OC)cc1)C(c1ccc(OCc2ccccc2)cc1)c1ccc(OCc2ccccc2)cc1 (stereo unspecified) | 18.9% | -22.2% | 5.5% | 10.8% | -10.1% | -12.9%
Nc1ccccc1SC(CC(=O)c1ccccc1)c1cccc([N+](=O)[O-])c1 (stereo unspecified) | -31.1% | -26.1% | 0.55% | -29.6% | -17.9% | -13.5%
O=C(O)C1CC2CC2C1 (stereo unspecified) | 2.6% | 12% | -2.8% | 9.9% | 16.1% | 9.1%
C(=N\OCCc1ccccc1)/c1ccccn1 | -14.7% | -33.1% | -8.95% | -25.3% | 9.7% | 4%
O=C(CC(c1ccccc1)C(Br)(c1ccccc1)[N+](=O)[O-])c1ccccc1 (stereo unspecified) | 11.8% | -0.45% | -2.75% | 22.2% | -3.4% | -5.8%
Cc1[nH]c(=O)n2c(C)nnc2c1C(=O)O | -5.3% | -4.15% | 1.95% | -10.2% | -2.7% | -1.55%
CC(C)SSC(=O)N1CCCC1C(=O)O (stereo unspecified) | -1.6% | 3.05% | -5.45% | -30.9% | -1% | -1.7%
N=c1nc2n(cc1F)[C@@H]1O[C@H](CO)[C@@H](O)[C@@H]1O2 | 13.4% | -3.75% | 4.3% | 8.55% | 12.6% | -12.2%
CC(=O)/C(C)=C\c1ccc(C(C)C)cc1 | 8.85% | -12.7% | -10.9% | -7.2% | 10.9% | -1.55%
Clc1ccccc1-c1nc(-c2ccncc2)no1 | 23.3% | -14.9% | -25% | 34.1% | 57.6% | 34%
CCOC(=O)n1oc2ccc(Br)cc2c1=O | 53.3% | 58% | 76.2% (active) | 45% | 61.6% | 64.5%
COC(CN(C)C(=S)Nc1cccc2ccccc12)OC | -31.9% | -74% | -23.6% | -11.7% | -6.2% | -30.9%
Cc1ccc2c(C)cc(=O)n(C)c2c1 | 4.7% | 11.2% | 9.6% | 4.9% | -0.25% | 15.1%
CCN(CC)C(=S)SCCO | -4.3% | -11.2% | 6.15% | -9.7% | -3.5% | -1.65%
Nc1c(Br)c(Br)cc2c1-c1ccc(Br)cc1C2 | 8.2% | 3.75% | -2.65% | 8.75% | 7.9% | -4.7%
